Screen size: about 52,000 compounds; about 1,700 (3.3%) were called active. What follows is part of a selection rich in actives, with near analogues and random picks from the rest. A number with no mark means an inactive call. Rule as the data show it: active = survival mostly below about 52% (no sharp cut-off); inactive = mostly above about 56%.

Our source for the survival values is PubChem BioAssay AID463173 (ICCB-Longwood Screening Facility, Harvard Medical School, 2010).

The test system of the assay is Wild type. Description: growth inhibition of S. aureus wild type versus tarO mutant, primary screen, teichoic acid synthesis inhibitors, RN4220, OD600 (AID 463173). Conditions: S. aureus RN4220 wild type/DeltatarO growth, OD600, 18 h, hits give low values, screened at 18.75 µg/mL (by protocol).
For the compound `O=C(Nc1ccc2nc(C3CC3)n(Cc3ccccc3)c(=O)c2c1)C1CC1`, the survival was 104%.
As for `Cc1ccc(-c2nc3ccccn3c2Nc2ccc3c(c2)OCCO3)o1`, the survival was 62%.
On to `CC(C)NC(=O)/C=C/c1ccc2c(c1)OCO2`, for which the survival was 110%.
For the compound `COc1ccc(OCC(=O)Nc2cc(-c3nc4ccccc4o3)ccc2Cl)cc1`, the survival is 104%.
Next, `Cc1cn2c(=O)cc(COC(=O)c3cccc(NC(=O)COc4ccccc4Cl)c3)nc2s1`: 124%; `CN(C)S(=O)(=O)c1ccc(S(=O)(=O)N2CCC(c3nc4c(nnn4Cc4cccc(F)c4)c(=O)[nH]3)CC2)cc1`: 113%.
For `Cc1cccc(NC(=O)c2c(NC(=O)C(F)(F)F)sc3c2CCCCC3)c1`, the survival was -3% (active).
For `COc1cccc(NC(=O)CSc2ncc3c(n2)-c2ccc(Cl)cc2N(C)S3(=O)=O)c1` the value was 10% (active); for `COc1cc(C(=O)N(Cc2cccnc2)c2nc3cc(C)c(C)cc3s2)cc(OC)c1OC`, 22%; for `CCOCCCNC(=O)c1ccc2c(=O)n(CCc3ccccc3)c(=O)[nH]c2c1`, 79%.
Regarding `NC1=NC(c2cccc(Cl)c2)n2c(nc3ccccc32)N1` (stereo unspecified), the survival was 97%.
In the case of `Cc1ccc(S(=O)(=O)N2CCN(Cc3cc(=O)n4nc(-c5ccccc5Cl)sc4n3)CC2)cc1`, the survival was 64%.
As for `COc1ccc(CCNc2nc(-c3ccc(Cl)cc3)cc(C(F)(F)F)n2)cc1OC`, the survival is 18% (active).
For `COc1ccc(S(=O)(=O)Nc2ccc(-c3cn4c(C)csc4n3)cc2)cc1` the value was 78%.
With `Cc1ccc(-n2nc(C)c3c(C)cc(=O)n(CC(=O)NC(C)c4ccccc4)c32)cc1` (stereo unspecified), the survival was 143%.
On to `Cc1cccc(CS(=O)(=O)c2ncc(Cl)c(C(=O)Nc3nc4ccc(F)cc4s3)n2)c1`, for which the survival was 7% (active).
Regarding `Cc1cc(C)c(Cn2c(C3CC(=O)N(c4ccc(F)cc4)C3)nc3ccccc32)c(C)c1` (stereo unspecified), the survival was 86%.
On to `COC(=O)c1sc2cccc(F)c2c1S(=O)(=O)Nc1ccc(C)cc1Cl`, for which the survival is 63%.
For `CCN(CC)CCNc1ncnc2c1cnn2-c1cc(Cl)ccc1C` the value was 98%; for `COc1cc2cc(CN(Cc3ccc4c(c3)OCO4)C(=O)NCc3ccccc3)c(=O)[nH]c2cc1OC`, 117%; for `CCNc1nc(NC(N)=S)nc(NC(C)(C)C)n1`, 112%.
Turning to `COC(=O)c1sc2cccc(F)c2c1S(=O)(=O)N1CCN(c2ccccc2OC)CC1`, the survival was 47%.
In the case of `Cc1cccc(-n2cnc3cc(C(=O)NCc4ccccc4Cl)ccc32)c1`, the survival is 68%.
For the compound `COc1ccc(Br)cc1CNC(=O)c1cc(=O)[nH]c2ccc(S(=O)(=O)N3CCCCC3C)cc12` (stereo unspecified), the survival was 105%.
On to `COc1ccc(-c2cn3c(n2)sc2cc(C(=O)NCCCN4CCCCCC4)ccc23)cc1`, for which the survival is 66%.
Next, `Cc1ccc(-c2noc(CN(C(=O)c3ccc(C(C)(C)C)cc3)C(C)C)n2)cc1`: -1% (active); `COCCCNC(=O)c1ccc(Cn2c(=O)c3ccccc3n(CC(=O)Nc3c(C)cccc3C)c2=O)cc1`: 83%; `COc1ccc(CNCCSc2nnnn2-c2ccccc2)cc1`: 83%.
Consider `CCC(C(=O)Nc1ccccc1OC)n1c(C(=O)OC)cc2sc(Cl)cc21` (stereo unspecified), for which the survival is 0% (active).
Consider `CCc1cccc(NC(=O)c2nc(-c3ccncc3)no2)c1`, for which the survival was 101%.
On to `CC(C)(C)OC(=O)N1CCC(c2c(C(=O)N3CCN(c4ncccn4)CC3)cnn2-c2ccc(F)cc2F)CC1`, for which the survival was 1% (active).
For the compound `Cc1ccc(CNC(=O)c2ccc3oc(=O)n(Cc4ccccc4)c3c2)cc1`, the survival was 57%.
Turning to `O=C(Nc1ccc2[nH]c(=O)c(=O)[nH]c2c1)c1cccc(F)c1`, the survival was 140%.
As to `C=CCN1C=C/C(=C\C=C(C#N)C#N)c2ccccc21`, the survival was 102%.
Take `CCCCOC(=O)c1ccc(Nc2ncnc3c2cnn3-c2cccc(C)c2)cc1`: the survival is 88%.
`Cc1ccc(NC(=O)C(Cc2c[nH]c3ccccc23)NC(=O)OCC(C)C)cc1` (stereo unspecified): the survival is 54%.
Consider `CCN(C(=O)CCc1nc(-c2ccc(C)cc2)no1)c1cccc(Cl)c1`, for which the survival is -1% (active).
`O=C(Nc1ccccc1Cl)c1sc2cccc(Cl)c2c1Cl`: the survival is 72%.
Take `CCN(CC)C(=O)C1=C(C)Nc2nc3ccccc3n2C1c1ccc(Br)cc1` (stereo unspecified): the survival was 80%.
Regarding `CCCc1nc2sc3c(N4CCC(C)CC4)ncnc3c2c2c1CCCC2`, the survival was 75%.
On to `CCN1C(=O)C(C2SC(=S)N(CC)C2=O)SC1=S` (stereo unspecified), for which the survival is 98%.
Consider `COc1ccc(NS(=O)(=O)c2ccc3nc(-c4ccccc4)[nH]c3c2)cc1`, for which the survival was 81%.
Regarding `COc1cccc(/C=N/NC(=O)c2cccc(C)c2)c1O`, the survival was 1% (active).
In the case of `Cc1c(Cl)ccc2sc(N3CCN(C(=O)CCS(=O)(=O)c4ccc(F)cc4)CC3)nc12`, the survival is -3% (active).
For `CN1CCN(C(c2ccccc2)c2sc3nc(-c4ccco4)nn3c2O)CC1` (stereo unspecified), the survival is 59%.
Next, `COc1ccc(-c2nc3ccccc3n3c(-c4ccc(OC)cc4)c4c(=O)n(C)c(=O)n(C)c4c23)cc1`: 75%.
On to `CNS(=O)(=O)c1cn(CC(=O)N2CCN(c3ccc(Cl)cc3)CC2)cc1S(=O)(=O)NC`, for which the survival was 124%.
Consider `COC(=O)c1ccc(NC(=O)C(=O)NCCc2csc3nc(-c4ccccc4F)nn23)cc1`, for which the survival is 60%.
On to `Cc1c(C(=O)Nc2ccccc2Br)oc2ccc(S(=O)(=O)N3CCCCCC3)cc12`, for which the survival is 83%.
Consider `O=C(NC1CCCC1)C(c1ccccc1)N(Cc1ccccc1F)C(=O)c1ccco1` (stereo unspecified), for which the survival is 118%.
For `Cc1cc(C)c2nc(N(Cc3cccnc3)C(=O)c3ccc(S(=O)(=O)N(C)C)cc3)sc2c1`, the survival is 57%.
In the case of `CCOC(=O)c1cc2c(=O)n3ccccc3nc2n(Cc2ccco2)c1=NC(=O)c1ccccc1OC`, the survival is 64%.
In the case of `Cc1ccc(CNC(=O)Cn2c(=O)ccc3cc(S(=O)(=O)N4CCC(C)CC4)ccc32)cc1`, the survival was 10% (active).
In the case of `CC1=C(C(=O)Nc2cc(Cl)ccc2C)C(c2sccc2C)n2ncnc2N1` (stereo unspecified), the survival is 47%.
Next, `Cc1ccc(C)c(N2CCN(c3nc4ccccc4c(=O)n3-c3ccc(Cl)cc3)CC2)c1`: 78%; `COc1cccc2sc(N3CCN(C(=O)CCS(=O)(=O)c4ccc(F)cc4)CC3)nc12`: 87%.
Next, `COc1ccc(OCc2nc3ccccc3n2Cc2ccccc2Cl)cc1`: 72%; `Cc1ccc(CCNC(=O)c2ccc(CS(=O)(=O)Cc3ccccc3F)o2)cc1`: 71%; `CCOC(=O)C1CCCN(C(=O)c2ccc(C)c(NC(=O)c3nsc4ccccc34)c2)C1` (stereo unspecified): 123%.
Consider `CCN(CC)C(=O)C1CCN(Cc2ccccc2F)CC1`, for which the survival was 107%.
As for `CCCCNC(=O)c1cc(-c2ccc(OC)cc2)nc2n[nH]c(-c3cccc([N+](=O)[O-])c3)c12`, the survival is 80%.
For `O=C(c1cc2ccc3cccnc3c2[nH]1)N1CCN(c2ccccc2)CC1` the value was 59%; for `COc1ccc(OC)c(CNS(=O)(=O)c2c(C(=O)N3CCCCCC3)c(C)n(C)c2C)c1`, 135%; for `COc1cc(-c2ccno2)ccc1S(=O)(=O)N1CCN(c2ccccc2)CC1`, 71%.
Consider `COc1ccc(CCNc2nc(-c3ccc(C)cc3)cc(C(F)F)n2)cc1OC`, for which the survival is 100%.
For `CCCCn1c(NCc2ccc(N(C)C)cc2)nc2ccccc21` the value was 70%; for `Fc1ccc(-n2ncc3c(Nc4ccc(Oc5ccc(Cl)cc5)cc4)ncnc32)cc1`, 85%.
Regarding `O=C(CSc1nc2ccccc2c(=O)n1-c1ccccc1)N1CCOCC1`, the survival is 104%.
`Cc1ccccc1Nc1c(-c2ccccc2)nc2cccc(C)n12`: the survival is 73%.
`COC(=O)c1sccc1S(=O)(=O)N(CC(=O)Nc1c(C)cccc1C)c1ccc(C)c(C)c1`: the survival was 78%.
For `Cc1ccccc1-c1ccnc2c(-c3ccc(F)cc3)c(C)nn12` the value was -13% (active); for `Oc1ccc(NCc2ccccc2OCc2ccccc2Cl)cc1`, 82%; for `Cc1cc(C)n(-c2nc3ccccc3nc2N2CCN(c3cccc(C)c3C)CC2)n1`, -1% (active).
On to `CCOC(=O)c1c(NC(=O)c2cc(Cl)ccc2Cl)sc2c1CCCC2`, for which the survival was 76%.
Consider `CCOc1cc(CNC(=O)C2COc3ccccc3C2)cc(OCC)c1OCC` (stereo unspecified), for which the survival was 73%.
For `CCn1c2ccccc2c2cc(CN3CCN(Cc4ccc(OC)c(OC)c4)CC3)ccc21` the value was 14% (active).
Consider `CC(C)CC(=O)NCC(c1ccc2c(c1)OCO2)N1CCN(c2ccccc2)CC1` (stereo unspecified), for which the survival was 77%.
`COc1cc(NS(=O)(=O)c2ccc3[nH]c4c(c3c2)CCCC4)cc(OC)c1OC`: the survival was 129%.
As for `CCOC(=O)CNC(=O)CSc1cn(CC(=O)N2CCCCCC2)c2ccccc12`, the survival was 99%.
As to `COc1cccc(CNc2ccc3c(c2)ncn3C)c1OC`, the survival is 121%.
Next, `CCOC(=O)CN(Cc1ccccc1)C(C(=O)NC1CCCCC1)c1ccc(C)cc1` (stereo unspecified): -2% (active); `COCCCNC(=O)C1CCCN(C(=O)c2cnn(-c3ccc(F)cc3)c2-n2cccc2)C1` (stereo unspecified): 128%.
As to `Cc1ccc(NC(=O)c2ccc(Cl)cc2Cl)c(C(=O)c2ccccc2)c1`, the survival was 1% (active).
`CCc1ccccc1NC(=O)CC(c1ccc(F)cc1)N1Cc2ccccc2C1=O` (stereo unspecified): the survival was 121%.
As for `C=Cc1ccc(Cn2c(=O)n(CC3CCC(C(=O)NC(C)C)CC3)c(=O)c3sccc32)cc1` (stereo unspecified), the survival is 81%.
Consider `CNC(=O)c1c(NC(=O)c2ccc(S(=O)(=O)N3CCCCC3)cc2)sc2c1CCC2`, for which the survival was -2% (active).
Next, `Cc1nc2nc(NCc3cccc(Cl)c3)[nH]n2c(=O)c1Cc1ccccc1`: 85%; `CCN(CC)CCN(C(=O)c1ccco1)c1nc2ccc(Cl)cc2s1`: 87%.
As for `CCOc1ccccc1NC(=O)COC(=O)CC(C)(C)CC1=NS(=O)(=O)c2ccccc2N1`, the survival is 63%.
As for `Cc1nc(-c2ccccc2)sc1-c1ccc(SCC(=O)Nc2cccc(C(F)(F)F)c2)nn1`, the survival was 67%.
On to `Cc1cccc(NC(=O)NCCn2c(=O)oc3ccc(C)cc32)c1`, for which the survival was 88%.
Turning to `Cc1cc(=O)[nH]c(SCC(=O)N(c2ccccc2)c2ccccc2)n1`, the survival is 103%.
Next, `Cc1nc(N2CCOCC2)c2c(C(=O)NCCc3ccccc3)c(C)oc2n1`: -3% (active); `Cc1ccc(C)n1-c1nnc(N2CCCC(C(=O)NCc3cccc(F)c3)C2)s1` (stereo unspecified): 81%; `Cc1cccc(C(=O)Nc2nnc(S(=O)(=O)N(C)Cc3ccccc3)s2)c1`: 29%.
As to `CCCCOC(=O)c1ccc(NC(=O)C2(c3cccs3)CCOCC2)cc1`, the survival was 72%.
